In PubChem BioAssay AID1159580 (chemical genetic matrix, 2015):
Out of some 5,500 compounds screened, about 2,000 (36%) were called active. Roughly 18% stayed inconclusive and do not appear here. Cut-off read from the data, not from the text of the source: active = normalized growth mostly below about 0.91 (no sharp cut-off); inconclusive = no clear call, values can overlap the other calls; inactive = mostly above about 0.92. The list shows a part of the results.

Assay: chemical genetic growth profiling, strain panel (AID 1159580);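 note: tested at 20 µM; growth read once vehicle control cultures reached saturation at 30 °C; 1 = growth at the plate median or of vehicle wells; lower values mean less growth of the strain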
Settings: growth OD
[1] = S. cerevisiae deletion strains, locus YBR229C, strain ROT2, active compounds read low
[2] = S. cerevisiae deletion strains, locus YDL101C, strain DUN1, active compounds read low
[3] = S. cerevisiae deletion strains, locus YJR043C, strain POL32, active compounds read low
[4] = S. cerevisiae deletion strains, locus YJR075W, strain HOC1, active compounds read low
[5] = S. cerevisiae deletion strains, locus YLR039C, strain RIC1, active compounds read low
[6] = S. cerevisiae deletion strains, locus YLR262C, strain YPT6, active compounds read low
[7] = S. cerevisiae deletion strains, locus YMR263W, strain SAP30, active compounds read low
[8] = S. cerevisiae deletion strains, locus YMR307W, strain GAS1, active compounds read low
[9] = S. cerevisiae deletion strains, locus YNL153C, strain GIM3, active compounds read low
[10] = S. cerevisiae deletion strains, locus YPL055C, strain LGE1, active compounds read low
[11] = S. cerevisiae deletion strains, locus YPL241C, strain CIN2, active compounds read low

Measured: normalized growth

CC12CCC(O)CC1CCC1C2[C@H](O)CC2(C)C(C3=CC(=O)OC3)CCC12O (some centres not stated)
inactive: S. cerevisiae deletion strains, locus YBR021W, strain FUR4, active compounds read low 1.02 | [1] 1.03 | S. cerevisiae deletion strains, locus YCL029C, strain bik1, active compounds read low 1.01 | S. cerevisiae deletion strains, locus YDL035C, strain GPR1, active compounds read low 1.07 | S. cerevisiae deletion strains, locus YDL074C, strain BRE1, active compounds read low 1.08 | [2] 1.02 | S. cerevisiae deletion strains, locus YDL185W, strain tfp1, active compounds read low 0.995 | S. cerevisiae deletion strains, locus YDL192W, strain arf1, active compounds read low 1.01 | S. cerevisiae deletion strains, locus YDR101C, strain arx1, active compounds read low 1.02 | S. cerevisiae deletion strains, locus YDR162C, strain NBP2, active compounds read low 1.03 | S. cerevisiae deletion strains, locus YDR318W, strain mcm21, active compounds read low 0.998 | S. cerevisiae deletion strains, locus YDR388W, active compounds read low 0.983 | S. cerevisiae deletion strains, locus YDR502C, strain sam2, active compounds read low 1 | S. cerevisiae deletion strains, locus YER110C, active compounds read low 0.988 | S. cerevisiae deletion strains, locus YER155C, strain BEM2, active compounds read low 1.01 | S. cerevisiae deletion strains, locus YER167W, strain BCK2, active compounds read low 1.04 | S. cerevisiae deletion strains, locus YGL078C, strain dbp3, active compounds read low 1 | S. cerevisiae deletion strains, locus YGL086W, strain mad1, active compounds read low 0.992 | S. cerevisiae deletion strains, locus YGL248W, strain PDE1, active compounds read low 1.02 | S. cerevisiae deletion strains, locus YGR135W, strain pre9, active compounds read low 0.976 | S. cerevisiae deletion strains, locus YGR252W, strain gcn5, active compounds read low 0.954 | S. cerevisiae deletion strains, locus YHR079C, strain IRE1 (second series), active compounds read low 0.992 | S. cerevisiae deletion strains, locus YHR094C, strain hxt1, active compounds read low 0.984 | S. cerevisiae deletion strains, locus YHR129C, strain ARP1, active compounds read low 1.02 | S. cerevisiae deletion strains, locus YHR200W, strain rpn10, active compounds read low 0.999 | S. cerevisiae deletion strains, locus YIL066C, strain RNR3, active compounds read low 1.04 | S. cerevisiae deletion strains, locus YIL073C, strain SPO22, active compounds read low 1.06 | S. cerevisiae deletion strains, locus YIL125W, strain kgd1, active compounds read low 0.996 | S. cerevisiae deletion strains, locus YIR030C, strain dcg1, active compounds read low 0.986 | S. cerevisiae deletion strains, locus YJL095W, strain BCK1, active compounds read low 1.03 | S. cerevisiae deletion strains, locus YJL134W, strain LCB3, active compounds read low 1.01 | S. cerevisiae deletion strains, locus YJL168C, strain set2, active compounds read low 0.992 | S. cerevisiae deletion strains, locus YJL187C, strain SWE1 (second series), active compounds read low 1.01 | [3] 1.06 | [4] 1.03 | S. cerevisiae deletion strains, locus YKL009W, strain mrt4, active compounds read low 1.06 | S. cerevisiae deletion strains, locus YKL068W, active compounds read low 1 | S. cerevisiae deletion strains, locus YKL085W, strain MDH1 (second series), active compounds read low 1 | S. cerevisiae deletion strains, locus YKL085W, strain MDH1, active compounds read low 1 | S. cerevisiae deletion strains, locus YKL190W, strain CNB1, active compounds read low 1.02 | S. cerevisiae deletion strains, locus YKR001C, strain vps1, active compounds read low 1.01 | [5] 1.1 | S. cerevisiae deletion strains, locus YLR058C, strain SHM2, active compounds read low 1.03 | S. cerevisiae deletion strains, locus YLR102C, strain apc9, active compounds read low 0.994 | [6] 1.16 | S. cerevisiae deletion strains, locus YLR268W, strain sec22, active compounds read low 1.01 | S. cerevisiae deletion strains, locus YLR371W, strain rom2, active compounds read low 0.991 | S. cerevisiae deletion strains, locus YLR418C, strain cdc73, active compounds read low 0.957 | S. cerevisiae deletion strains, locus YML016C, strain PPZ1, active compounds read low 1.02 | S. cerevisiae deletion strains, locus YML032C, strain rad52, active compounds read low 1 | S. cerevisiae deletion strains, locus YML124C, strain tub3, active compounds read low 1 | S. cerevisiae deletion strains, locus YMR078C, strain ctf18, active compounds read low 1 | S. cerevisiae deletion strains, locus YMR223W, strain ubp8, active compounds read low 0.983 | [7] 1.02 | [8] 1.08 | S. cerevisiae deletion strains, locus YNL067W, strain RPL9B, active compounds read low 1.01 | [9] 1.03 | S. cerevisiae deletion strains, locus YNL233W, strain BNI4, active compounds read low 1.03 | S. cerevisiae deletion strains, locus YNL250W, strain rad50, active compounds read low 0.986 | S. cerevisiae deletion strains, locus YNL271C, strain bni1, active compounds read low 0.995 | S. cerevisiae deletion strains, locus YNL298W, strain CLA4, active compounds read low 1.02 | S. cerevisiae deletion strains, locus YNL307C, strain MCK1, active compounds read low 0.987 | S. cerevisiae deletion strains, locus YNR052C, strain pop2, active compounds read low 0.991 | S. cerevisiae deletion strains, locus YOL012C, strain htz1 0.714 | S. cerevisiae deletion strains, locus YOL147C, strain pex11, active compounds read low 0.991 | S. cerevisiae deletion strains, locus YOR061W, strain CKA2, active compounds read low 1.06 | S. cerevisiae deletion strains, locus YOR069W, strain VPS5, active compounds read low 1.01 | S. cerevisiae deletion strains, locus YOR136W, strain idh2, active compounds read low 1.01 | S. cerevisiae deletion strains, locus YOR144C, strain elg1, active compounds read low 0.998 | S. cerevisiae deletion strains, locus YOR184W, strain ser1, active compounds read low 1.05 | S. cerevisiae deletion strains, locus YOR316C, strain cot1, active compounds read low 0.995 | [10] 1.07 | [11] 1.01 | S. cerevisiae deletion strains, locus YPR119W, strain clb2, active compounds read low 0.994 | S. cerevisiae deletion strains, locus YPR141C, strain kar3, active compounds read low 0.982 | S. cerevisiae deletion strains, locus YPR163C, strain tif3, active compounds read low 0.998 | S. cerevisiae deletion strains, locus YPR167C, strain met16, active compounds read low 0.993 | S. cerevisiae deletion strains, strain wtn01, active compounds read low 1.01

CCOC(CN(c1ccc(F)cc1)S(=O)(=O)c1ccc(F)cc1F)OCC
inactive: S. cerevisiae deletion strains, locus YAL013W, strain DEP1, active compounds read low 1 | [1] 1 | S. cerevisiae deletion strains, locus YCL061C, strain MRC1, active compounds read low 1.01 | [2] 0.98 | S. cerevisiae deletion strains, locus YDL134C, strain PPH21, active compounds read low 1.01 | S. cerevisiae deletion strains, locus YDR150W, strain NUM1, active compounds read low 0.957 | S. cerevisiae deletion strains, locus YEL061C, strain CIN8, active compounds read low 0.986 | S. cerevisiae deletion strains, locus YGR078C, strain PAC10, active compounds read low 0.997 | S. cerevisiae deletion strains, locus YHR030C, strain SLT2, active compounds read low 0.936 | S. cerevisiae deletion strains, locus YHR087W, strain rtc3, active compounds read low 1.03 | [3] 0.989 | [4] 0.981 | [5] 0.96 | S. cerevisiae deletion strains, locus YLR058C, strain SHM2 (second series), active compounds read low 0.996 | S. cerevisiae deletion strains, locus YLR085C, strain ARP6, active compounds read low 1.01 | [6] 0.935 | S. cerevisiae deletion strains, locus YML094W, strain GIM5, active compounds read low 0.999 | S. cerevisiae deletion strains, locus YMR219W, strain ESC1, active compounds read low 0.994 | [7] 0.987 | [8] 0.731 | [9] 1.01 | S. cerevisiae deletion strains, locus YNL298W, strain CLA4 (second series), active compounds read low 1.01 | S. cerevisiae deletion strains, locus YNL322C, strain KRE1, active compounds read low 0.995 | S. cerevisiae deletion strains, locus YNR030W, strain Alg12, active compounds read low 0.993 | S. cerevisiae deletion strains, locus YOL006C, strain TOP1, active compounds read low 1.03 | [10] 1.04 | [11] 1 | S. cerevisiae deletion strains, locus YPR135W, strain CTF4, active compounds read low 1.02 | S. cerevisiae strains, strain wild type, active compounds read low 0.991
